From PubChem BioAssay AID1259415 (National Center for Advancing Translational Sciences (NCATS), 2018)
Several values for one entry are separate records, joined by “and”; a condition that tells them apart may be missing. Identical values can stand only once. Out of some 410,000 compounds screened, about 18,000 (4.4%) were called active. Not shown: some 7% with an inconclusive outcome. No stated cut-off is given here; in the data, active means activity change below about -60%; inconclusive means no clear call, values can overlap the other calls; inactive means above about -39%. The entries come from a sample that favours actives as a whole.

assay: qHTS Assay for inhibitors of the human cytomegalovirus (HCMV); settings: HFF cells, HCMV-luciferase reporter, 72 h; at 57.5 µM; active compounds read low
Summary of the method: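 HFF cells seeded 16 h at 37C, treated with compounds, infected with luciferase-reporter HCMV at MOI 1 PFU/cell; luciferase read at 72 h post infection, normalized to buffer-only and Salinomycin controls.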
On the % scale 0 is the no-effect control and ±100 the full control effect.

Structure (SMILES) | activity change, negative = inhibition
COc1cccc2c1C(=O)c1c(O)c3c(c(O)c1C2=O)CC(O)(C(C)=NNC(=O)c1ccc(Cl)c(Cl)c1)CC3OC1CC(N)C(O)C(C)O1 (configuration not stated) | -99% (active)
COc1cc(NS(=O)(=O)c2cccs2)cc(OC)c1 | 16.4% (inactive)
COc1cccc(Nc2nc3ccccc3c3nncn23)c1 | 15% (inactive)
Cc1ccc(S(=O)(=O)N(C)C)cc1NC(=O)COC(=O)/C=C/c1cccs1 | -32.1% (inactive)
CC1CC(C)CN(S(=O)(=O)c2cccc(C(=O)N3C(=O)c4cccc(N)c4C3=O)c2)C1 (configuration not stated) | 4.25% (inactive)
Cc1ccc(NC(=O)CSc2nnc3[nH]c(=O)cc(C)n23)cc1Cl | -38.5% (inactive)
CCCCCCCCN1C(=O)[C@H](CC(=O)NCc2cccc3ccccc23)C[C@@]2(C(=O)OC)CCCCC=C12 | 11.4% (inactive)
CC(=O)N/C(=N/c1nc(C)cc(C)n1)Nc1ccc(F)cc1F | -32.1% (inactive)
CCOc1ccc(N(CC)C(=O)c2cc3c(=O)oc4ccccc4c3s2)cc1 | 5.06% (inactive)
COc1cn(CC(=O)Nc2cccc(C)c2C)c(CN2CCCCC2)cc1=O | 6.56% (inactive)
COc1ccc(Nc2cc(Sc3ccc(OC)cc3)ncn2)cc1 | -88.8% (active)
O=C1N=C(N2CCOCC2)CS1 | -12.8% (inactive)
CCc1nnc(NC(=O)C2CCCN2S(=O)(=O)c2ccccc2)s1 (configuration not stated) | -60.4% (active)
O=C(NCc1ccccc1)C(=O)NCC(c1ccco1)S(=O)(=O)c1ccc(Cl)cc1 (configuration not stated) | -24.1% (inactive)
Cc1c(NS(=O)(=O)c2cccc(C(=O)Nc3ccc(SC(F)F)cc3)c2)c(=O)n(-c2ccccc2)n1C | -2.26% (inactive)
O=Cc1c(N2CCN(c3cccc(Cl)c3)CC2)nc2ccccn2c1=O | -31.6% (inactive)
CC(C)Oc1ccc(NC(=O)c2cc3ccccc3o2)cc1 | 84.8% (inactive)
CCCCOC(=O)CCCc1ccc([N+](=O)[O-])cc1[N+](=O)[O-] | -14.8% (inactive)
CCOc1ccc(N(Cc2ccccc2)C(=O)c2nc(S(C)(=O)=O)ncc2Cl)cc1 | -101% (active)

Structure (SMILES) | activity change, negative = inhibition
CC(C)c1ccc(OCC(=O)N(Cc2ccc(N(C)C)cc2)C2CCS(=O)(=O)C2)cc1 (configuration not stated) | 7.29% (inactive)
O=C(NN=Cc1ccco1)C(=O)Nc1ccc(Cl)c([N+](=O)[O-])c1 | 63.3% (inactive)
Cc1cccc(C(=O)NCCc2nc3ccccc3n2Cc2ccccc2Cl)c1 | 3.18% (inactive)
Cc1ccc(NC(=O)CSc2nc3c([nH]c4ccccc43)c(=O)n2-c2ccccc2)c(C)c1 | -65.4% (active)
Cc1cc(-c2ccc(S(=O)(=O)N3CCc4ccccc4C3)s2)on1 | -77.4% (active)
CC1CN(CCCOc2ccccc2-c2ccccc2)CC(C)O1 (configuration not stated) | 58.1% (inactive)
COc1ccc(-c2nn3c(-c4ccc(OC)cc4)nnc3c3ccccc23)cc1 | 7.26% (inactive)
CCOc1ccc(CNCCSc2nnnn2C)cc1 | -12.8% (inactive)
O=C(NCCc1ccc(Cl)cc1)c1ccc2nc(CCc3ccccc3)oc2c1 | 44.3% (inactive)
COc1ccc(OCc2n[nH]c(=S)n2N)cc1 | 39.1% (inactive)
CCc1ccc(CNCc2c(C(=O)O)n(Cc3ccc(F)cc3Cl)c3cc(OC)ccc23)cc1 | 15.2% (inactive)
CCc1ccc2oc(=O)cc(CN3CCCCC3C)c2c1 (configuration not stated) | -19% (inactive)
CCn1ccnc1CN(C)C(=O)c1cc(COc2ccc(Cl)cc2OC)on1 | 1.37% (inactive)
COc1ccc(CN2CCc3nc(Nc4ccccc4)ncc3C2)c(OC)c1OC | -16.7% (inactive)
Cn1nccc1/C=N\NC(=O)c1ccc(Cl)cc1 | 45.6% (inactive)
CCOC(=O)N1CCN(Cc2nnc(-c3ccccc3Cl)o2)CC1 | -96.5% (active)
COc1ccc(N2CCC(CNC(=S)Nc3c(C)cccc3C)C2)cc1 (configuration not stated) | 0% (inactive)
CCN1CCN(c2cc(C)c3cc(NC(=O)c4cc(Cl)ccc4OC)ccc3n2)CC1 | -99.2% (active)
Cc1cc(S(=O)(=O)N2CCOCC2)ccc1OCC(=O)N1CCOCC1 | -17.6% (inactive)

Structure (SMILES) | activity change, negative = inhibition
O=C(Nc1cc(Cl)ccc1N1CCOCC1)c1ccc(N2CCCC2=O)cc1 | -3.06% (inactive)
COc1ccc(C)cc1NC(=O)CCc1c(C)nn(-c2ccc(N3CCOCC3)nn2)c1C | 39.1% (inactive)
O=c1c(-c2ccc3c(c2)OCCO3)c(C(F)(F)F)oc2cc(O)cc(O)c12 | -90.6% (active)
CSc1ccc(CCNC(=O)c2cnn(-c3ccccc3)c2-n2cccc2)cc1 | -13.5% (inactive)
Clc1ccc(-n2nnnc2-c2cnc(-c3ccccn3)nc2-c2cccs2)cc1 | -103% (active)
COc1ccc2c(c1)c(N1CCCC1=O)c(C(=O)Nc1ccc(OC)c(Cl)c1)n2C | -18.9% (inactive)
COc1ccc(-c2cn3nc(N4CCCC(C(=O)NCCCOC(C)C)C4)sc3n2)cc1 (configuration not stated) | 0% (inactive)
O=C(CS(=O)(=O)c1cccc2nsnc12)N1CCN(c2cccc(Cl)c2)CC1 | -13.3% (inactive)
CCCNC(=O)c1ccc(N2CCC3(CC2)CC(c2cccc(Br)c2)=NO3)c(NC(=O)c2ccco2)c1 | -2.24% (inactive)
CCc1ccc(CN(Cc2ccco2)C(=O)COc2ccc(Cl)c(C)c2)cc1 | -9.02% (inactive)
O=C(c1cccnc1)N1CCN(S(=O)(=O)c2cccs2)CC1 | 7.09% (inactive)
CCC(=O)Nc1cccc(-c2nc3cc(C)ccc3o2)c1 | 103% (inactive)
O=C(NCC(c1cccnc1)N1CCc2ccccc21)c1cccc(C(F)(F)F)c1 (configuration not stated) | -36.7% (inactive)
CCn1c(C)c(C)c2cc(C(=O)N3CCN(c4cccc(C)c4C)CC3)ccc21 | 0% (inactive) and 13.6% (inactive)
CC1(C)CCSC(/C=C/c2ccccc2)=N1 | -97.3% (active)
CCOC(=O)c1cc2cc(-c3c(C(=O)OCC)oc4cc(O)cc(O)c4c3=O)ccc2o1 | -2.73% (inactive)
COC(=O)C1CCN(C(=O)c2ccc3oc(Cc4ccc(Cl)cc4)nc3c2)CC1 | 8.67% (inactive)
CCC(=O)N1c2ccccc2CC1C(=O)N1CCN(c2ccccc2F)CC1 (configuration not stated) | 3.71% (inactive)
Cc1cc(C)cc(-n2ccnc2SCC(=O)Nc2nc3ccccc3s2)c1 | -5.53% (inactive)
